Experimental findings from the supplement of paper PMC10849652 are described below.

What all share (experiment): log2 fold change, soluble protein after heating vs DMSO (PISA); higher = thermal stabilisation; K562 lysate, 10 uM; active = over 0.2 and 3.5 SD of the protein, either way, in both replicates (recomputed)
Compound in experiment [1]: O=C1NC(=O)C(c2cnc3ccccn23)=C1c1cn2c3c(cc(F)cc13)CN(C(=O)N1CCCCC1)CC2
In a few lines: (§1)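 Quantification was by TMTpro 16plex LC-MS/MS with equalised channel sums, applied to the supernatant after 21,000xg for 90 min. Samples were crude K562 extract at 1 mg/mL protein in PBS pH 7.4 with 1 mM MgCl2, treated with 10 μM compound for 30 min, heated for 3 min across 48°C-58°C, pooled and brought to 0.5% NP-40 at 4°C. Values are log-two fold changes in thermal stability relative to solvent controls, from duplicates.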

Compound in the next experiment: c1cn2cc(-c3ccc4cn[nH]c4c3)nc(Nc3ccc(N4CCOCC4)cc3)c2n1 [entospletinib]
In a few lines: as §1

Compound in another experiment: O=C(CCCCCCC(=O)Nc1ccccc1)NO [vorinostat]
A digest of the protocol:
as §1

Compound in the next experiment: O=C(O)c1ccc2c(c1)nc(Nc1cccc(Cl)c1)c1ccncc12 [silmitasertib]
In a few lines:
as §1

Compound in experiment [2]: NCC(=O)Nc1ccc(-n2nc(C(F)(F)F)cc2-c2ccc3c(ccc4ccccc43)c2)cc1
A digest of the protocol: as §1

Of roughly 8,800 targets only a part is listed; those with a hit were picked by preference. About 0.5% of all pairs of compound and target were hits. Unmarked numbers belong to inactive results.

Sequence of UniProt Q6ZRR7 (Q6ZRR7 whole entry, looked up): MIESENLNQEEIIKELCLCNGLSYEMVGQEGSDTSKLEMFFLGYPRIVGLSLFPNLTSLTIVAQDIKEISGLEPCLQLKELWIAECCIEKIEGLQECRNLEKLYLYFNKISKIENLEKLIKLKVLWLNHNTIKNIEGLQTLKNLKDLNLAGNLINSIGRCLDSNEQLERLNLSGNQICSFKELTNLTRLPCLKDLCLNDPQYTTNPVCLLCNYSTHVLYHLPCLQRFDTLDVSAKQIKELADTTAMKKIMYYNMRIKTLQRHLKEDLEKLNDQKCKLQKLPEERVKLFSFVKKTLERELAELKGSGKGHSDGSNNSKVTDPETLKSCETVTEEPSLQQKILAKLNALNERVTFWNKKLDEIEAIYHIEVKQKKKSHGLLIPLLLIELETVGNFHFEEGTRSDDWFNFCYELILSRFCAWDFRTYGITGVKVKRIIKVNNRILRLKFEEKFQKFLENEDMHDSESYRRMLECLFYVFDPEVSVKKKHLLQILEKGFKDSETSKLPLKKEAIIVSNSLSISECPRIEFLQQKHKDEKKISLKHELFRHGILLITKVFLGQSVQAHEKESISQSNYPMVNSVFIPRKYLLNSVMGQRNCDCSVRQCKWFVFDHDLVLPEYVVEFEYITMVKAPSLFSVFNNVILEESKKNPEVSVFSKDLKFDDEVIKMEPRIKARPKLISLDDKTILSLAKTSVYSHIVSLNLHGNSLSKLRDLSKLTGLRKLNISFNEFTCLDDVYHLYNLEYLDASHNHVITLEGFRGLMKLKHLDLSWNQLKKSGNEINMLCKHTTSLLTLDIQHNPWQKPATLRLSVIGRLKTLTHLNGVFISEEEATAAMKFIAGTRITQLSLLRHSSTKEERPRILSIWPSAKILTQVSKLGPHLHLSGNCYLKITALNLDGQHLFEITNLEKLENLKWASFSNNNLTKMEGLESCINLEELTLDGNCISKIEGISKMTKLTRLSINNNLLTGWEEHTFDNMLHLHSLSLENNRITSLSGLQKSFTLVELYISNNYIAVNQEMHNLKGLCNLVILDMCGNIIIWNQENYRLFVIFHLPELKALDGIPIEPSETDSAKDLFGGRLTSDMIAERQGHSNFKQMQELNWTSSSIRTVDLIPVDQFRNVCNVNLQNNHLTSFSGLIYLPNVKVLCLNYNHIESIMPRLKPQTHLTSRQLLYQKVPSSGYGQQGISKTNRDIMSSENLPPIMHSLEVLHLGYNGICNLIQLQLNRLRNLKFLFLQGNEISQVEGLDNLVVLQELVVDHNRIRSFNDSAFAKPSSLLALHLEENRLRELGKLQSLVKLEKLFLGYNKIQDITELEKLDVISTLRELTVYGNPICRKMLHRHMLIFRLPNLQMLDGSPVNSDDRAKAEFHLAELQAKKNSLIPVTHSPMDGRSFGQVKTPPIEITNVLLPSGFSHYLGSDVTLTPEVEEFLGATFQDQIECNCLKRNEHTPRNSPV
Sequence of UniProt O95819 (O95819 whole entry, looked up): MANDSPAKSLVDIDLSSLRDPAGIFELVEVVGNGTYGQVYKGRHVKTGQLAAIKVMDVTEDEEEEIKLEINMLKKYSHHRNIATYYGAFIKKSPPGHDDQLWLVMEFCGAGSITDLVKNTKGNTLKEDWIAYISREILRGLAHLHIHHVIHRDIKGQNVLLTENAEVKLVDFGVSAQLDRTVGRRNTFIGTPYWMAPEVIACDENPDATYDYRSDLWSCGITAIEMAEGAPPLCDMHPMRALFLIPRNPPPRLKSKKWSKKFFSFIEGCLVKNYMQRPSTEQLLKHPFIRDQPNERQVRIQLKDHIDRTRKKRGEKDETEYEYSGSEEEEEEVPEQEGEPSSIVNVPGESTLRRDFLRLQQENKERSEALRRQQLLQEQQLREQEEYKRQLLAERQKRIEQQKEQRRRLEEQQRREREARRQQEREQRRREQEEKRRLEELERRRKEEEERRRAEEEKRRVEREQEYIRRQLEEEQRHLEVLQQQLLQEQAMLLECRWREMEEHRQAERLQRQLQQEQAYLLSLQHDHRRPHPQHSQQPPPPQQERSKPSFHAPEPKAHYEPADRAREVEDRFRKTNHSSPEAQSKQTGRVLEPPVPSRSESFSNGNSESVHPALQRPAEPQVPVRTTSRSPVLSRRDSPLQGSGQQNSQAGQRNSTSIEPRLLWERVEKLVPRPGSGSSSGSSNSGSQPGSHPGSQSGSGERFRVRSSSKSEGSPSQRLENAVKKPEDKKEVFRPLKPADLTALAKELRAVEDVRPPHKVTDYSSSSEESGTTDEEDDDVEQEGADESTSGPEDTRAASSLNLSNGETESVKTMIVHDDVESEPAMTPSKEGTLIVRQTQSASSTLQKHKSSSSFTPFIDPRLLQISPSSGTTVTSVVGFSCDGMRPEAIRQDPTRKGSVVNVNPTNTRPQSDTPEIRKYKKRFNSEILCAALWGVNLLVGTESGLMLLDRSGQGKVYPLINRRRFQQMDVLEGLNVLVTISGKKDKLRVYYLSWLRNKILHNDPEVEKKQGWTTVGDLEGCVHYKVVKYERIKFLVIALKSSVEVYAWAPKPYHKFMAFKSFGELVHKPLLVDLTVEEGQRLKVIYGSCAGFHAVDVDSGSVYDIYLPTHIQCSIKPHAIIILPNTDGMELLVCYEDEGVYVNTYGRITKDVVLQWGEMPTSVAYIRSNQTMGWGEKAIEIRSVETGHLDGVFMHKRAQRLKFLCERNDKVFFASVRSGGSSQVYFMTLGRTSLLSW
Sequence of UniProt P27816 (P27816 whole entry, looked up): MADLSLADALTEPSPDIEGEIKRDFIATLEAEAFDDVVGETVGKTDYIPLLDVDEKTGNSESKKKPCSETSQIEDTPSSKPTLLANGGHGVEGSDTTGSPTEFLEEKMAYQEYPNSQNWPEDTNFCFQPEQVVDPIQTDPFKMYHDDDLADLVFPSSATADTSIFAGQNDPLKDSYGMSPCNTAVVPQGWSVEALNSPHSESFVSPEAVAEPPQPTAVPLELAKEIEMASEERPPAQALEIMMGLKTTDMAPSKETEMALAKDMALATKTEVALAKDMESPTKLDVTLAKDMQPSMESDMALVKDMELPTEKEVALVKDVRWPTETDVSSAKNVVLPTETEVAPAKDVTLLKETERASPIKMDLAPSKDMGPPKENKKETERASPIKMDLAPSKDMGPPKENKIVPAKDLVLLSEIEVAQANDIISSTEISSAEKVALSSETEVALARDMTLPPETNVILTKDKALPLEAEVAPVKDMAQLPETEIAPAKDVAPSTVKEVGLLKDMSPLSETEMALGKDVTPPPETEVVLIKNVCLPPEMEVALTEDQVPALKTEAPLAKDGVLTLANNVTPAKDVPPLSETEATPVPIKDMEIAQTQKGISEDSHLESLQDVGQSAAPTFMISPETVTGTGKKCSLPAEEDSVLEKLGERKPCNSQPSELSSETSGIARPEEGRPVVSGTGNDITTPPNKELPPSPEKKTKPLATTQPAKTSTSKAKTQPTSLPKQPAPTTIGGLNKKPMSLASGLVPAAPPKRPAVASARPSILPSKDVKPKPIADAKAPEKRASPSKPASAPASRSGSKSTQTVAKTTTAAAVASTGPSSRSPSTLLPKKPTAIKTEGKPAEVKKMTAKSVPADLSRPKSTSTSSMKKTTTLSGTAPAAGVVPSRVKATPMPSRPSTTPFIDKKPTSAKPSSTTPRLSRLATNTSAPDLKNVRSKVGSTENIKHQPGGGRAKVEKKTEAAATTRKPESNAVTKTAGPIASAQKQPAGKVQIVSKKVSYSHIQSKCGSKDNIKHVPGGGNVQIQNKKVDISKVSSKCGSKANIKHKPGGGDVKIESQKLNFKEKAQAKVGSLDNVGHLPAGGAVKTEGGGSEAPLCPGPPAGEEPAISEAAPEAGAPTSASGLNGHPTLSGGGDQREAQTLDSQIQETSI
Sequence of UniProt Q9BW19 (Q9BW19 whole entry, looked up): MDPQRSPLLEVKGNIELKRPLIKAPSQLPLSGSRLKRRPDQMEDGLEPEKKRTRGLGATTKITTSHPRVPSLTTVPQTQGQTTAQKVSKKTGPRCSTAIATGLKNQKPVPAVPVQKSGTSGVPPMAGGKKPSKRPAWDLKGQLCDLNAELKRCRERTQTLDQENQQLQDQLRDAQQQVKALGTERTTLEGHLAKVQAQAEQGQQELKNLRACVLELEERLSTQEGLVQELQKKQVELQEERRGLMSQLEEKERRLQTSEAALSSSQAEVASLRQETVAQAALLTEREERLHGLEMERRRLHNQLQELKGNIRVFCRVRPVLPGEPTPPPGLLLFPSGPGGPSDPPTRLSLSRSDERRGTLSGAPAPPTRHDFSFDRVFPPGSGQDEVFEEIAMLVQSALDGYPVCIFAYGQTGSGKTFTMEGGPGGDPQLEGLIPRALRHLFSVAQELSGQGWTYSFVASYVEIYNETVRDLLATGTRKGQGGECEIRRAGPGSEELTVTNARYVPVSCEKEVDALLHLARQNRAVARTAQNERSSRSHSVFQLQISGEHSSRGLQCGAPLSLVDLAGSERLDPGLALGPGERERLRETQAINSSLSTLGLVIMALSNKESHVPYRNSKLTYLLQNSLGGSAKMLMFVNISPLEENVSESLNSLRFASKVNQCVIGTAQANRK
Sequence of UniProt Q9H204 (Q9H204 whole entry, looked up): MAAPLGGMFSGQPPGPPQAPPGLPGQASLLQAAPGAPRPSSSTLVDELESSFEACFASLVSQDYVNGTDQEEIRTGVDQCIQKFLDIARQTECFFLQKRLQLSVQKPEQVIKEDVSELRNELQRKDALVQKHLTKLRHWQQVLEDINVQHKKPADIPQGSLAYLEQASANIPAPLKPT

KIF18B (UniProt Q86Y91): the log2 fold change was -0.098 in experiment [1] and -0.035 with entospletinib.
With MED28 (UniProt Q9H204), the log2 fold change is -0.219 in the experiment with vorinostat, 0.003 with silmitasertib and 0.09 in experiment [1].
Regarding MAPK7 (UniProt Q13164), the log2 fold change with vorinostat was -0.102; with silmitasertib it was 0; in experiment [1], -0.01; with entospletinib it was 0.029.
With MEGF8 (UniProt Q7Z7M0), the log2 fold change in the experiment with vorinostat is 0.05; with silmitasertib, -0.062; in experiment [1], 0.02; in the experiment with entospletinib, -0.048.
With MAP4 (UniProt P27816), the log2 fold change in experiment [2] was 0.017; with vorinostat it was 0.092; with silmitasertib it was -0.023; in experiment [1], 0.016; in the experiment with entospletinib it was 0.005.
Take MAP4K4 isoform 3 (UniProt O95819): the log2 fold change was 0.041 in experiment [2], -0.145 in the experiment with vorinostat, 0.045 with silmitasertib and 0.178 with entospletinib.
MAP4K4 isoform 6 (UniProt O95819): the log2 fold change with vorinostat was -0.134; with silmitasertib, 0.02; with entospletinib, 0.094.
As to LRRC9 (UniProt Q6ZRR7), the log2 fold change was 0.106 in experiment [2], -0.034 in experiment [1] and 0.011 with entospletinib.
As to KIF21A (UniProt H0YI78), the results for the log2 fold change with vorinostat and with silmitasertib were -0.113 and -0.016, respectively.
Take MPI (UniProt P34949): the log2 fold change in experiment [2] was 0.013; with vorinostat, 0.049; in the experiment with silmitasertib, -0.047; in experiment [1], -0.007; in the experiment with entospletinib, -0.017.
Taken in the same sequence, the figures for KIFC1 (UniProt Q9BW19) were 0.02, -0.898 (active), 0.03, -0.04 and -0.002.
